High-throughput results (PubChem)
Mtb hypoxia rep – PubChem AID 1159583 | hit rate 0.1% among 300,000 | M. tuberculosis hypoxia-regulated fluorescent reporter, fluorescence | fluorescence inhibition, % (no concentration beside the values); in the data active = fluorescence inhibition mostly above about 23%, no sharp cut-off; inactive = mostly below about 17%
Y pestis TopoI – Yersinia pestis topoisomerase I inhibitors, primary screen, biochemical, cleavage product accumulation, plate reader, single point. DNA topoisomerase I (Yersinia pestis CO92). Y. pestis Topo-I cleavage product accumulation. activity, % at 10 µM. hit rate 0.064% among 360,000; in the data active = activity above about 50%, passing the limit was not always enough
PrP UTR inh – inhibition of PrP 5' UTR reporter expression; cell-based PrP 5' UTR mRNA reporter, plate reader; inhibition, % (no concentration beside the values); hit rate 0.35% among 340,000; AID 488862, 2010; in the data active = inhibition above about 52%; note: 0 = median of the neutral control wells
FBA Mtb inh – Mtb FBA enzyme inhibitors, primary screen, biochemical, fluorescence, strain H37Rv | inhibition, % at 1 µM | hit rate 2.3% among 360,000 | purified M. tuberculosis FBA, fluorescence read-out | Fructose-bisphosphate aldolase (Mycobacterium tuberculosis (strain ATCC 25618 / H37Rv)), …; in the data active = inhibition above about 27%;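 note: 0% = vehicle and 100% = reference inhibitor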
Target sequence (P9WQA3 whole entry, looked up): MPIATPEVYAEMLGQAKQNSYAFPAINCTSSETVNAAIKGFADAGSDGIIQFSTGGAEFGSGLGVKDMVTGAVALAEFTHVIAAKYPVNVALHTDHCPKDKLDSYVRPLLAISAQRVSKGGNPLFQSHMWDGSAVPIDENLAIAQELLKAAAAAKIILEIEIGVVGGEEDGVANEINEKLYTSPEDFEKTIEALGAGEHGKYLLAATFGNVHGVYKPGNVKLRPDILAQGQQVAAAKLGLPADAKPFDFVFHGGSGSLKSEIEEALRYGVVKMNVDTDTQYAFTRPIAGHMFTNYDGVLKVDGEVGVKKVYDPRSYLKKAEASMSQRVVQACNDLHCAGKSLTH
PrPC surface inh – inhibitors of human cell surface prion protein PrPC, primary screen, cell-based, TR-FRET. AID 720596, 2013. TR-FRET read-out. Major prion protein (Homo sapiens), P04156. hit rate 0.43% among 370,000. inhibition, % at 13.8 µM; in the data active = inhibition above about 24%; note: 0% = median of the test wells and 100% = reference compound wells
GDH-TPI counter – GDH-TPI coupling enzyme inhibitors, primary screen, artefact control for M. tuberculosis FBA inhibitor project, biochemical, absorbance, full deck; inhibition, % at 4.8 µM; GDH-TPI coupled enzyme counterscreen, NADH absorbance; hit rate 1.2% among 360,000; in the data active = inhibition above about 30%;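 note: 0% = DMSO wells and 100% = wells lacking the enzyme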
PrP 5UTR single – prion 5' UTR mRNA inhibition, cherry-pick retest; shares compounds with PrP UTR inh; cell-based prion protein 5' UTR reporter, plate reader; inhibition, % at 2.5 µM; hit rate 48% among 1,100; in the data active = inhibition above about 54%
* marks the source's active call; other numbers are inactive results; ? = inconclusive; . = no result shown; ! = repeats disagree. Compounds with a hit are over-represented: about 3.8% of the library has one in this group of screens.

SMILES	Mtb hypoxia rep	Y pestis TopoI	PrP UTR inh	FBA Mtb inh	PrPC surface inh	GDH-TPI counter	PrP 5UTR single
Cc1ccc(C)c(NS(=O)(=O)c2ccc(NC(=O)CSc3ccc(Cl)cc3)cc2)c1	-11	-1	-75	-3	-1	-8	.
Cc1ccccc1-n1c(O)c(/C=N/N2CCOCC2)c(=O)[nH]c1=S	-8	-3	3	0	-6	10	.
CN(C)c1ccc(Nc2nc(N)c3ccccc3n2)cc1	.	-14	77*	-5	14	-3	62*
Cc1ncc([N+](=O)[O-])n1CCOC(=O)c1cc(Cl)cc(Cl)c1N	10	-2	-24	7	4	12	.
COC(=O)c1cn(NC(=O)c2ccccc2[N+](=O)[O-])c(=O)c2ccccc12	12	-3	56*	0	-4	1	-41
COC(=O)C1CCN(c2cc(=O)n(-c3ccc(OC)cc3)c(=O)[nH]2)CC1	-4	-1	68*	0	-4	-14	-15
c1ccc2ncccc2c1	.	9	63*	3	.	6	6
COc1ccccc1/C=C\C=NNC(=O)CCn1nnc2ccccc21	-12	.	.	.	.	.	.
Cc1nc2ccccc2c(=O)n1N=Cc1c(O)ccc2ccccc12	4	.	.	.	.	.	.
O=C(O)CSCC(=O)Nc1ccc(C2CCCCC2)cc1	-5	7	53*	2	4	-10	54*
COCCn1c(C)cc(C2=NNC(=Nc3ccccc3F)SC2)c1C	4	4	67*	1	-7	0	?
CC(=O)CC(O)CC(=O)C1OC(=O)CCCCCC=CCc2ccccc21 (stereo unspecified)	-1	.	.	.	.	.	.
O=C(CSc1nc(-c2ccco2)cc(C(F)(F)F)n1)Nc1ccc2c(c1)OCO2	15	7	-28	-2	7	16	.
O=C(COc1cc(Cl)c(Cl)cc1Cl)NCCN1CCOCC1	2	-7	55*	-1	3	0	-24
CC(=O)Nc1ccc2nc(-c3ccccn3)[nH]c2c1	16	11	-58	18	-4	29	.
CCCN(CCC)C(=O)c1ccc2c(=O)n(Cc3ccco3)c(=S)[nH]c2c1	18	8	83*	-3	1	2	17
CC(=O)OCC(=O)[C@@]1(O)CC[C@H]2[C@@H]3CCC4=CC(=O)CC[C@]4(C)[C@H]3[C@@H](O)C[C@@]21C	.	-3	65*!	-2	12	4	-13
CC1(C)C(=O)N(CCN2CCC(C(=O)c3ccc(F)cc3)CC2)c2ccccc21	1	18	53*	1	2	10	-22
Cc1ccc(N2CCCCn3c2nc2c3c(=O)n(CC(=O)O)c(=O)n2C)cc1	.	1	58*	2	-2	12	-5
CCCCN1C=CC(=C2C(=O)c3ccccc3C2=O)C=C1	7	-2	87*	0	-29	3	92*
NCCCCC(N)c1nnc(C(CC(=O)O)NC(=O)C2CCNCC2)o1 (stereo unspecified)	1	.	.	.	.	.	.
COc1cccc2c1C(CO)N1C(C#N)C3CC(C(=O)O)C(C1C2)N3C (stereo unspecified)	.	3	69*	2	-4	-4	75*
COC(=O)c1sccc1NN=Cc1ccc(OC)c(OC)c1OC	2	.	.	.	.	.	.
Cc1ccc(C(=O)NN=Cc2ccc3c(c2)OCO3)o1	1	.	.	.	.	.	.
CCCCCCCCC(=O)NN=C(C)c1cccnc1	0	.	.	.	.	.	.
O=C(NC1CCCCC1)N(CCO)Cc1cc2cc3c(cc2[nH]c1=O)OCCO3	15	7	-10	23	0	13	.
O=C(Nc1c(Cl)cc2c(c1Cl)Cc1cc([N+](=O)[O-])ccc1-2)C(Cl)Cl	.	-22	82*	1	-5	22	-6
Cn1ccc(C(=O)NN=Cc2ccccc2[N+](=O)[O-])n1	-7	.	.	.	.	.	.
CCC(=O)NC(c1ccc(OC)cc1)c1cc(Cl)c2cccnc2c1O (stereo unspecified)	9	24	35	0	-4	4	.
O=C(NC(=S)N1CCN(CCO)CC1)C12CC3CC(CC(C3)C1)C2	-7	2	80*	-3	-2	-2	1
